# Reference: the supplement of paper PMC4466140
# Experiments:
# Test in all cases: SPOT peptide array binding signal intensity (averaged, normalized) (arbitrary units (background-subtracted, floor 0; scale differs between SH3 domains)); higher = stronger binding of the SH3 domain to the peptide
# [1] = target: AgAbp1
# Procedure, shortened: (§1)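 Cellulose membranes carried synthetic 15-mer peptides with cysteines swapped for serines. These were incubated overnight at 4°C with 10 μg/ml of GST-fused SH3 domains from four yeast species in TBS-based blocking buffer. Binding signal, detected with anti-GST antibody and quantified in Genespotter, is the normalized, background-subtracted spot intensity averaged over replicates, in arbitrary units specific to each domain.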
# [2] = target: AgBbc1
# Procedure, shortened: as §1
# [3] = target: AgBem1-D1
# Procedure, shortened: as §1
# [4] = target: AgBzz1-D1
# Procedure, shortened: as §1
# [5] = target: AgBzz1-D2
# Procedure, shortened: as §1
# [6] = target: AgCyk3
# Procedure, shortened: as §1
# [7] = target: AgFus1
# Procedure, shortened: as §1
# [8] = target: AgHof1
# Procedure, shortened: as §1
# [9] = target: AgHse1
# Procedure, shortened: as §1
# [10] = target: AgLsb1
# Procedure, shortened: as §1
# [11] = target: AgLsb4
# Procedure, shortened: as §1
# [12] = target: AgMyo5
# Procedure, shortened: as §1
# [13] = target: AgNbp2
# Procedure, shortened: as §1
# [14] = target: AgRvs167
# Procedure, shortened: as §1
# [15] = target: AgSho1
# Procedure, shortened: as §1
# [16] = target: AgSla1-D1-D2
# Procedure, shortened: as §1
# [17] = target: AgSla1-D3
# Procedure, shortened: as §1
# [18] = target: CaAbp1-D1
# Procedure, shortened: as §1
# [19] = target: CaAbp1-D2
# Procedure, shortened: as §1
# [20] = target: CaBbc1
# Procedure, shortened: as §1
# [21] = target: CaBem1-D1
# Procedure, shortened: as §1
# [22] = target: CaBzz1-D1
# Procedure, shortened: as §1
# [23] = target: CaBzz1-D2
# Procedure, shortened: as §1
# [24] = target: CaCyk3
# Procedure, shortened: as §1
# [25] = target: CaFus1
# Procedure, shortened: as §1
# [26] = target: CaHof1
# Procedure, shortened: as §1
# [27] = target: CaHse1
# Procedure, shortened: as §1
# [28] = target: CaLsb1
# Procedure, shortened: as §1
# [29] = target: CaLsb4
# Procedure, shortened: as §1
# [30] = target: CaMyo5
# Procedure, shortened: as §1
# [31] = target: CaNbp2
# Procedure, shortened: as §1
# [32] = target: CaRvs167
# Procedure, shortened: as §1
# [33] = target: CaRvs167-3
# Procedure, shortened: as §1
# [34] = target: CaSho1
# Procedure, shortened: as §1
# [35] = target: CaSla1-D1-D2
# Procedure, shortened: as §1
# [36] = target: CaSla1-D3
# Procedure, shortened: as §1
# [37] = target: ScAbp1
# Procedure, shortened: as §1
# [38] = target: ScBbc1
# Procedure, shortened: as §1
# [39] = target: ScBem1-D1
# Procedure, shortened: as §1
# [40] = target: ScBzz1-D1
# Procedure, shortened: as §1
# [41] = target: ScBzz1-D2
# Procedure, shortened: as §1
# [42] = target: ScCyk3
# Procedure, shortened: as §1
# [43] = target: ScFus1
# Procedure, shortened: as §1
# [44] = target: ScHof1
# Procedure, shortened: as §1
# [45] = target: ScHse1
# Procedure, shortened: as §1
# [46] = target: ScLsb1
# Procedure, shortened: as §1
# [47] = target: ScLsb2
# Procedure, shortened: as §1
# [48] = target: ScLsb3
# Procedure, shortened: as §1
# [49] = target: ScLsb4
# Procedure, shortened: as §1
# [50] = target: ScMyo3
# Procedure, shortened: as §1
# [51] = target: ScMyo5
# Procedure, shortened: as §1
# [52] = target: ScNbp2
# Procedure, shortened: as §1
# [53] = target: ScPex13
# Procedure, shortened: as §1
# [54] = target: ScRvs167
# Procedure, shortened: as §1
# [55] = target: ScSho1
# Procedure, shortened: as §1
# [56] = target: ScSla1-D1-D2
# Procedure, shortened: as §1
# [57] = target: ScSla1-D3
# Procedure, shortened: as §1
# [58] = target: SpAbp1-D1
# Procedure, shortened: as §1
# [59] = target: SpBbc1
# Procedure, shortened: as §1
# [60] = target: SpBzz1-D1
# Procedure, shortened: as §1
# [61] = target: SpBzz1-D2
# Procedure, shortened: as §1
# [62] = target: SpCyk3
# Procedure, shortened: as §1
# [63] = target: SpHof1
# Procedure, shortened: as §1
# [64] = target: SpHof1-2
# Procedure, shortened: as §1
# [65] = target: SpHof1-3
# Procedure, shortened: as §1
# [66] = target: SpHse1
# Procedure, shortened: as §1
# [67] = target: SpLsb1
# Procedure, shortened: as §1
# [68] = target: SpLsb4
# Procedure, shortened: as §1
# [69] = target: SpMyo1
# Procedure, shortened: as §1
# [70] = target: SpNbp2
# Procedure, shortened: as §1
# [71] = target: SpPex13
# Procedure, shortened: as §1
# [72] = target: SpRvs167
# Procedure, shortened: as §1
# [73] = target: SpSla1-D1-D2
# Procedure, shortened: as §1
# [74] = target: SpSla1-D3
# Procedure, shortened: as §1
binder,measurement,setting,value
NENKKLPPAPTVFGL,SPOT peptide array binding signal intensity,[1],≤ 0
same,SPOT peptide array binding signal intensity,[2],≤ 0
same,SPOT peptide array binding signal intensity,[3],≤ 0
same,SPOT peptide array binding signal intensity,[4],27
same,SPOT peptide array binding signal intensity,[5],35
same,SPOT peptide array binding signal intensity,[6],≤ 0
same,SPOT peptide array binding signal intensity,[7],≤ 0
same,SPOT peptide array binding signal intensity,[8],19.5
same,SPOT peptide array binding signal intensity,[9],72
same,SPOT peptide array binding signal intensity,[10],≤ 0
same,SPOT peptide array binding signal intensity,[11],25
same,SPOT peptide array binding signal intensity,[12],≤ 0
same,SPOT peptide array binding signal intensity,[13],≤ 0
same,SPOT peptide array binding signal intensity,[14],6.17
same,SPOT peptide array binding signal intensity,[15],1550
same,SPOT peptide array binding signal intensity,[16],4
same,SPOT peptide array binding signal intensity,[17],1.5
same,SPOT peptide array binding signal intensity,[18],≤ 0
same,SPOT peptide array binding signal intensity,[19],3
same,SPOT peptide array binding signal intensity,[20],≤ 0
same,SPOT peptide array binding signal intensity,[21],≤ 0
same,SPOT peptide array binding signal intensity,[22],3.5
same,SPOT peptide array binding signal intensity,[23],1.5
same,SPOT peptide array binding signal intensity,[24],≤ 0
same,SPOT peptide array binding signal intensity,[25],36.5
same,SPOT peptide array binding signal intensity,[26],0.25
same,SPOT peptide array binding signal intensity,[27],≤ 0
same,SPOT peptide array binding signal intensity,[28],1.5
same,SPOT peptide array binding signal intensity,[29],≤ 0
same,SPOT peptide array binding signal intensity,[30],≤ 0
same,SPOT peptide array binding signal intensity,[31],≤ 0
same,SPOT peptide array binding signal intensity,[32],1.17
same,SPOT peptide array binding signal intensity,[33],≤ 0
same,SPOT peptide array binding signal intensity,[34],398
same,SPOT peptide array binding signal intensity,[35],≤ 0
same,SPOT peptide array binding signal intensity,[36],3.5
same,SPOT peptide array binding signal intensity,[37],≤ 0
same,SPOT peptide array binding signal intensity,[38],≤ 0
same,SPOT peptide array binding signal intensity,[39],1
same,SPOT peptide array binding signal intensity,[40],11
same,SPOT peptide array binding signal intensity,[41],6
same,SPOT peptide array binding signal intensity,[42],1
same,SPOT peptide array binding signal intensity,[43],8
same,SPOT peptide array binding signal intensity,[44],6
same,SPOT peptide array binding signal intensity,[45],6.5
same,SPOT peptide array binding signal intensity,[46],≤ 0
same,SPOT peptide array binding signal intensity,[47],≤ 0
same,SPOT peptide array binding signal intensity,[48],≤ 0
same,SPOT peptide array binding signal intensity,[49],6
same,SPOT peptide array binding signal intensity,[50],≤ 0
same,SPOT peptide array binding signal intensity,[51],≤ 0
same,SPOT peptide array binding signal intensity,[52],≤ 0
same,SPOT peptide array binding signal intensity,[53],254
same,SPOT peptide array binding signal intensity,[54],0.167
same,SPOT peptide array binding signal intensity,[55],2310
same,SPOT peptide array binding signal intensity,[56],≤ 0
same,SPOT peptide array binding signal intensity,[57],4.5
same,SPOT peptide array binding signal intensity,[58],≤ 0
same,SPOT peptide array binding signal intensity,[59],4.5
same,SPOT peptide array binding signal intensity,[60],126
same,SPOT peptide array binding signal intensity,[61],0.25
same,SPOT peptide array binding signal intensity,[62],2.5
same,SPOT peptide array binding signal intensity,[63],49.8
same,SPOT peptide array binding signal intensity,[64],344
same,SPOT peptide array binding signal intensity,[65],166
same,SPOT peptide array binding signal intensity,[66],71.8
same,SPOT peptide array binding signal intensity,[67],0.5
same,SPOT peptide array binding signal intensity,[68],≤ 0
same,SPOT peptide array binding signal intensity,[69],≤ 0
same,SPOT peptide array binding signal intensity,[70],≤ 0
same,SPOT peptide array binding signal intensity,[71],≤ 0
same,SPOT peptide array binding signal intensity,[72],0.333
same,SPOT peptide array binding signal intensity,[73],8
same,SPOT peptide array binding signal intensity,[74],1.5
